Laboratory results: PubChem BioAssay
For some of these results: Potency and affinity values are given separately. Calls of active or inactive are those of the source. Unless noted, no rule for the calls is given here.

Tests used:
[1] = antimalarial activity against Dd2 strain (AID 2302;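 active = growth inhibition above 50% at the single 2 µM test dose, taken to imply half-maximal potency below 2 µM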;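 also: 0% = DMSO untreated growth and 100% = chloroquine plus artemisinin killed control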); conditions: P. falciparum Dd2 in RBCs, LDH growth readout, 72 h; at 2 µM; hits give high values
[2] = human hepatoma cell viability loss – ATP luminescence, cytotoxicity control for P. falciparum antimalarial project, primary screen (AID 2303;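 active = inhibition above 50%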;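 also: 0% = DMSO wells and 100% = digitonin-killed cells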); conditions: HepG2 viability, 24-48 h, at 10 µM, hits give high values
[3] = target: L-lactate dehydrogenase (Plasmodium falciparum (isolate CDC / Honduras)) (UniProt Q27743); experiment: PfLDH activity inhibition – cell lysate, 3D7 strain, counter-screen for P. falciparum growth inhibition project (AID 2304);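 also: 0% = vehicle and 100% = reference inhibitor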; conditions: P. falciparum 3D7 crude extract, LDH APAD/NBT absorbance; at 2 µM; hits give high values
L-lactate dehydrogenase (Plasmodium falciparum (isolate CDC / Honduras)), sequence (Q27743 whole entry, looked up): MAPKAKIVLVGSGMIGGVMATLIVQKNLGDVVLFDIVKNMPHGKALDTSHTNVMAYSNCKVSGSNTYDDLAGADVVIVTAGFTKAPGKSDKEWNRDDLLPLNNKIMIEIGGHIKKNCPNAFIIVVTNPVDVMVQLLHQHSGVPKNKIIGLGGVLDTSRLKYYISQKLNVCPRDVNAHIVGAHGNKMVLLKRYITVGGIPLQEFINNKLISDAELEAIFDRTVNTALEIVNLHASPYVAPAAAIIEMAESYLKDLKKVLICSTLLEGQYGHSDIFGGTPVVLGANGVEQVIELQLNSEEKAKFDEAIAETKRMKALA

[4] = inhibition of 3D7 malaria parasite growth – strain 3D7 (AID 2306);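 also: 0% = DMSO wells and 100% = chloroquine plus artemisinin control wells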; conditions: P. falciparum 3D7 erythrocytic growth, LDH absorbance, 72 h; at 2 µM; hits give high values
[5] = target: Calcium-dependent protein kinase 1 (Plasmodium falciparum (isolate 3D7)) (UniProt P62344); experiment: PfCDPK1 kinase inhibitors, biochemical, TCAMS library (AID 1159585; cut-off not given, nearly all actives have IC50 up to about 0.98 µM;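 also: inhibitors leave more ATP so luminescence rises with inhibition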); conditions: recombinant PfCDPK1, Kinase-Glo ATP depletion luminescence
Calcium-dependent protein kinase 1 (Plasmodium falciparum (isolate 3D7)), sequence (P62344 whole entry, looked up): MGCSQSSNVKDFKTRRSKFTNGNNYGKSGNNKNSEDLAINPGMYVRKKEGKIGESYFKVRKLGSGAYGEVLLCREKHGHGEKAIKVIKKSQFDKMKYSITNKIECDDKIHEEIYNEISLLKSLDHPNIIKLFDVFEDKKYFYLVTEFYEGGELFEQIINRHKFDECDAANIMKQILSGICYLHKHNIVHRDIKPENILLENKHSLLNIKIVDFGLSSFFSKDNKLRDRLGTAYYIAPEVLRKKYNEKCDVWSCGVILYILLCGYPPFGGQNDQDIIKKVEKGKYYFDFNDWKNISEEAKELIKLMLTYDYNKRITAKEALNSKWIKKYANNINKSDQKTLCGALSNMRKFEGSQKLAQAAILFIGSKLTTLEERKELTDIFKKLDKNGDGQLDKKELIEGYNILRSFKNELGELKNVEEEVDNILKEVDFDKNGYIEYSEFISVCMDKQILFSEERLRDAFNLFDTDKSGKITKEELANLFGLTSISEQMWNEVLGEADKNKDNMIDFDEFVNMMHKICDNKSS

[6] = target: Plasmodium falciparum protein kinase 6 (PK6, PF3D7_1337100) (UniProt Q8IDW1); experiment: PfPK6 kinase inhibitors, biochemical, TCAMS library (AID 1159586); conditions: recombinant PfPK6, Kinase-Glo ATP depletion luminescence
Plasmodium falciparum protein kinase 6 (PK6, PF3D7_1337100), sequence (Q8IDW1 1-305): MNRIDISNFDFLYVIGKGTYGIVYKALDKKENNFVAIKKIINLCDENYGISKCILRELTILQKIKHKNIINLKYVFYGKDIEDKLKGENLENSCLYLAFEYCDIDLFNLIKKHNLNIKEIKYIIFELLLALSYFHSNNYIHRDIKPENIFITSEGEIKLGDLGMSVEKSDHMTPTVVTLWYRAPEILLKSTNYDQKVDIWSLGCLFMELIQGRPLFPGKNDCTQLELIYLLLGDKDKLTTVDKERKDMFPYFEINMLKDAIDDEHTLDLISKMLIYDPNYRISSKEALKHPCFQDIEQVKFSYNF

[7] = target: Protein kinase 7 (PK7), Plasmodium falciparum 3D7 (PF3D7_0213400) (UniProt Q7YTF7); experiment: inhibition of Plasmodium PK7 catalytic activity – biochemical, TCAMS antimalarial set, Kinase-Glo luminescence (AID 1159587); conditions: recombinant PfPK7, Kinase-Glo ATP depletion luminescence
Protein kinase 7 (PK7), Plasmodium falciparum 3D7 (PF3D7_0213400), sequence (Q7YTF7 1-343): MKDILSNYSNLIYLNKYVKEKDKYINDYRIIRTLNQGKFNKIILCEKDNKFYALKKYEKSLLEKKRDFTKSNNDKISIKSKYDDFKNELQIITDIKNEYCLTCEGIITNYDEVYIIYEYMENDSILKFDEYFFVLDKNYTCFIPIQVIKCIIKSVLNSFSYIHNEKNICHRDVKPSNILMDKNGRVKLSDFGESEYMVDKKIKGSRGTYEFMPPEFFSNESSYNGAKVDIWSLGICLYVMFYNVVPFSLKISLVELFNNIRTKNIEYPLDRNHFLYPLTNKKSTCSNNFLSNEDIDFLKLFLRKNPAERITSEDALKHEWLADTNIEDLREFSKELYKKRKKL

[8] = target: Calcium-dependent protein kinase 4 (Plasmodium falciparum (isolate 3D7)) (UniProt Q8IBS5); experiment: PfCDPK4 kinase inhibitors, biochemical, TCAMS library (AID 1159588; cut-off not given, nearly all actives have IC50 up to about 0.91 µM); conditions: recombinant PfCDPK4, Kinase-Glo ATP depletion luminescence
Calcium-dependent protein kinase 4 (Plasmodium falciparum (isolate 3D7)), sequence (Q8IBS5 whole entry, looked up): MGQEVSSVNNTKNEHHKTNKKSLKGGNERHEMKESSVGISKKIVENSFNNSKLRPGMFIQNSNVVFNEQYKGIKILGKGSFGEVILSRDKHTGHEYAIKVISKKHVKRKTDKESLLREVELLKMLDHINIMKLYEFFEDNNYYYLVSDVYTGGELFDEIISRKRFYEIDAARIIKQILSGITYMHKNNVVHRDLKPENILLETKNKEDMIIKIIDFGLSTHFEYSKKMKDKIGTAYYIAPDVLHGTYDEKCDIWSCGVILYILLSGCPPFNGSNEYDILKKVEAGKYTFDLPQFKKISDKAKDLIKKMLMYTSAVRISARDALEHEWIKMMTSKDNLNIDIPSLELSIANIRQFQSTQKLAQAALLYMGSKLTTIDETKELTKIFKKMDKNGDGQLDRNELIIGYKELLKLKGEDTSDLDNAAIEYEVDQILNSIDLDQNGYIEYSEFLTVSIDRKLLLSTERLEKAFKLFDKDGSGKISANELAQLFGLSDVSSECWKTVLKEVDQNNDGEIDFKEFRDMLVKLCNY

COc1cccc(CNc2noc(-c3c(-c4ccccc4)noc3C)n2)c1OC
inactive: inhibition [2] -3% | inhibition [3] -2% | outcome [5] | outcome [6] | outcome [7] | outcome [8]
active: growth inhibition [1] 86% | growth inhibition [4] 97%

CCOC(=O)C1=C(C)N=c2sc(=Cc3ccccc3O)c(=O)n2C1c1ccc(OC)c2ccccc12 (stereo not drawn)
active: growth inhibition [4] 97%
inactive: growth inhibition [1] 38% | inhibition [2] -6% | inhibition [3] 1% | outcome [5] | outcome [6] | outcome [7] | outcome [8]

CCCCNc1cc(NCCCC)c2c(n1)[nH]c1ccccc12
inactive: inhibition [2] 13% | inhibition [3] -1% | outcome [5] | outcome [6] | outcome [7] | outcome [8]
active: growth inhibition [1] 94% | growth inhibition [4] 100%

c1ccc2c(c1)CN(Cc1ccsc1)CC1(CCN(Cc3c[nH]c4cnccc34)CC1)O2
active: growth inhibition [1] 75% | growth inhibition [4] 87%
inactive: inhibition [2] 38% | inhibition [3] -2% | outcome [5] | outcome [6] | outcome [7] | outcome [8]

CCOc1ccc(C(C)NC(=O)C2COc3ccccc3O2)cc1OCC (stereo not drawn)
inactive: inhibition [2] -4% | inhibition [3] 1% | outcome [5] | outcome [6] | outcome [7] | outcome [8]
active: growth inhibition [1] 100% | growth inhibition [4] 101%

N=C(N)c1cccc(OCCCOc2cccc(NC(=O)Nc3ccc([N+](=O)[O-])cc3)c2)c1
inactive: growth inhibition [1] 22% | inhibition [2] 16% | inhibition [3] 3% | outcome [5] | outcome [6] | outcome [7] | outcome [8]
active: growth inhibition [4] 98%

O=C1C(c2ccccc2)=C(Nc2ccc(OC(F)(F)F)cc2)c2ccccc21
inactive: inhibition [2] 18% | inhibition [3] 1% | outcome [5] | outcome [6] | outcome [7] | outcome [8]
active: growth inhibition [1] 96% | growth inhibition [4] 96%

Oc1ccc(-c2nc3c(N4CCN(Cc5ccccc5)CC4)cccc3n2C2CCNCC2)cc1
inactive: growth inhibition [1] 7% | inhibition [2] -1% | inhibition [3] 0% | outcome [5] | outcome [6] | outcome [7] | outcome [8]
active: growth inhibition [4] 85%

Cn1c(N)c(C(=O)CSc2ncc(-c3ccc(F)cc3)n2Cc2ccccc2)c(=O)n(C)c1=O
active: growth inhibition [1] 66% | growth inhibition [4] 88%
inactive: inhibition [2] 11% | inhibition [3] 1% | outcome [5] | outcome [6] | outcome [7] | outcome [8]

COc1cccc(CNC(=O)c2cccc(-c3cccc(CN4CCC(N5CCCC5)CC4)c3)n2)c1
active: growth inhibition [1] 76% | growth inhibition [4] 100%
inactive: inhibition [2] 22% | inhibition [3] 1% | outcome [5] | outcome [6] | outcome [7] | outcome [8]

Nc1cccc(CNCc2cccc(-c3cccc(-c4nc5ccccc5[nH]4)c3)c2)c1
inactive: inhibition [2] 1% | inhibition [3] -7% | outcome [5] | outcome [6] | outcome [7] | outcome [8]
active: growth inhibition [1] 84% | growth inhibition [4] 101%

Nc1nc(N)c2c(CCc3ccc4ccccc4c3)cccc2n1
inactive: growth inhibition [1] 6% | inhibition [3] -2% | outcome [5] | outcome [6] | outcome [7] | outcome [8]
active: inhibition [2] 56% | growth inhibition [4] 102%

Cc1cc2nc(-c3ccc(C(=O)NCc4cccc(F)c4)cc3)[nH]c2cc1C
inactive: growth inhibition [1] 6% | inhibition [2] -5% | inhibition [3] -5% | outcome [5] | outcome [6] | outcome [7] | outcome [8]
active: growth inhibition [4] 91%

CCCCCn1c(Sc2ccc(C#N)c([N+](=O)[O-])c2)nnc1-c1ccc(OC)cc1
inactive: growth inhibition [1] 44% | inhibition [2] 8% | inhibition [3] 4% | outcome [5] | outcome [6] | outcome [7] | outcome [8]
active: growth inhibition [4] 88%

O=C(Nc1ccccc1)N(Cc1ccc(-c2cccc(CNCc3ccc4c(c3)OCO4)c2)cc1)C1CCN(Cc2ccccc2)CC1
inactive: inhibition [2] 29% | inhibition [3] -1% | outcome [5] | outcome [6] | outcome [7] | outcome [8]
active: growth inhibition [1] 65% | growth inhibition [4] 100%

CN(C)c1cccc2c1nc(-c1ccco1)n2CC1CCCN1 (stereo not drawn)
active: growth inhibition [4] 86%
inactive: growth inhibition [1] 46% | inhibition [2] -1% | inhibition [3] 6% | outcome [5] | outcome [6] | outcome [7] | outcome [8]

COc1ccc2ncc(F)c([C@H](O)CN3CCC(NCc4cc5c(cn4)OCCO5)CC3)c2c1
inactive: inhibition [2] 5% | inhibition [3] 7% | outcome [5] | outcome [6] | outcome [7] | outcome [8]
active: growth inhibition [1] 97% | growth inhibition [4] 101%

CCOC(=O)N1CCN(CCCNc2c3ccc(Cl)cc3nc3ccc(OC)cc23)CC1
inactive: inhibition [3] 3% | outcome [5] | outcome [6] | outcome [7] | outcome [8]
active: growth inhibition [1] 100% | inhibition [2] 52% | growth inhibition [4] 101%

Cc1ccccc1C1CCN(C2CCC(NC(=O)c3ccc(-c4ccccc4)s3)CC2)CC1 (stereo not drawn)
active: growth inhibition [1] 84% | growth inhibition [4] 101%
inactive: inhibition [2] 26% | inhibition [3] 0% | outcome [5] | outcome [6] | outcome [7] | outcome [8]

COc1ccc(Cl)cc1NC(=O)Nc1ccnc2ccccc12
inactive: growth inhibition [1] 44% | inhibition [2] 13% | inhibition [3] -6% | outcome [5] | outcome [6] | outcome [7] | outcome [8]
active: growth inhibition [4] 101%

O=C(Nc1ccc(OC2CCN(Cc3ccc(F)cc3)C2)c(Cl)c1)c1ccc(F)cc1 (stereo not drawn)
inactive: inhibition [2] 10% | inhibition [3] -3% | outcome [5] | outcome [6] | outcome [7] | outcome [8]
active: growth inhibition [1] 94% | growth inhibition [4] 96%

CC(C)c1ccc(NC(=O)N2CCc3ccc(OCCN(C(C)C)C(C)C)cc32)c(Br)c1
active: growth inhibition [4] 86%
inactive: growth inhibition [1] 5% | inhibition [2] 6% | inhibition [3] 2% | outcome [5] | outcome [6] | outcome [7] | outcome [8]

Cc1ccc2nc(-c3ccc(C(=O)NC4CCN(Cc5ccccc5)CC4)s3)[nH]c2c1
active: growth inhibition [1] 83% | growth inhibition [4] 97%
inactive: inhibition [2] 13% | inhibition [3] -5% | outcome [5] | outcome [6] | outcome [7] | outcome [8]

Cc1ccc2c(NN=Cc3ccccc3[N+](=O)[O-])cc(C)nc2c1
active: growth inhibition [1] 100% | growth inhibition [4] 102%
inactive: inhibition [2] 13% | inhibition [3] 4% | outcome [5] | outcome [6] | outcome [7] | outcome [8]

O=C(Cc1cccc(O)c1)Nc1ccc(-c2cccc(-c3nc4ccc(C(F)(F)F)cc4[nH]3)c2)cc1
active: growth inhibition [4] 86%
inactive: growth inhibition [1] 1% | inhibition [2] 14% | inhibition [3] 2% | outcome [5] | outcome [6] | outcome [7] | outcome [8]

COc1ccc2nccc(NN=Cc3ccncc3)c2c1
active: growth inhibition [1] 95% | growth inhibition [4] 99%
inactive: inhibition [2] 4% | inhibition [3] -3% | outcome [5] | outcome [6] | outcome [7] | outcome [8]

COc1cc(CNCCCNc2nc3ncccc3[nH]2)c2[nH]cc(Br)c2c1
inactive: growth inhibition [1] 3% | inhibition [2] 12% | inhibition [3] 8% | outcome [5] | outcome [6] | outcome [7] | outcome [8]
active: growth inhibition [4] 92%

CC(C)CCN1CCC(Oc2ccc(NC(=O)c3cccs3)cc2Cl)C1 (stereo not drawn)
active: growth inhibition [1] 93% | growth inhibition [4] 94%
inactive: inhibition [2] 17% | inhibition [3] 2% | outcome [5] | outcome [6] | outcome [7] | outcome [8]

CC(CCc1ccc(OCc2ccccc2)cc1)NCC(O)c1ccccc1 (stereo not drawn)
inactive: inhibition [2] 9% | inhibition [3] -1% | outcome [5] | outcome [6] | outcome [7] | outcome [8]
active: growth inhibition [1] 72% | growth inhibition [4] 86%

CCOC(=O)NCC(=O)Nc1cccc(-c2cccc(-c3nc4c(C)cccc4[nH]3)c2)c1
active: growth inhibition [4] 88%
inactive: growth inhibition [1] 35% | inhibition [2] 14% | inhibition [3] 1% | outcome [5] | outcome [6] | outcome [7] | outcome [8]

CN(CCCCCNC(=O)/C=C/c1ccc(Cl)c(Cl)c1)CCCCc1c[nH]c2ccccc12
active: growth inhibition [4] 90%
inactive: growth inhibition [1] 15% | inhibition [2] 17% | inhibition [3] 2% | outcome [5] | outcome [6] | outcome [7] | outcome [8]

Cc1cc2nc(-c3cccc(C(=O)NC4CCN(Cc5ccccc5)CC4)c3)[nH]c2cc1C
inactive: growth inhibition [1] 13% | inhibition [2] 32% | inhibition [3] 2% | outcome [5] | outcome [6] | outcome [7] | outcome [8]
active: growth inhibition [4] 101%

CCc1ccc(C2CCN(CCCCNC(=O)c3ccc(-c4ccc(C(F)(F)F)cc4)cc3)CC2)c(OCCO)c1
active: growth inhibition [1] 69% | inhibition [2] 82% | growth inhibition [4] 101%
inactive: inhibition [3] -6% | outcome [5] | outcome [6] | outcome [7] | outcome [8]

O=C(CCc1cnc[nH]1)Nc1cccc(-c2cccc(-c3nc4ccccc4[nH]3)c2)c1
active: growth inhibition [4] 101%
inactive: growth inhibition [1] 25% | inhibition [2] 8% | inhibition [3] 3% | outcome [5] | outcome [6] | outcome [7] | outcome [8]

CCOC(=O)c1cnc2c(OC)cc(OC)c(Cl)c2c1Nc1ccccc1
active: growth inhibition [1] 100% | growth inhibition [4] 99%
inactive: inhibition [2] 13% | inhibition [3] -3% | outcome [5] | outcome [6] | outcome [7] | outcome [8]

c1ccc(-c2cc3cccc(-c4nc5ccncc5[nH]4)c3o2)cc1
inactive: inhibition [2] 37% | inhibition [3] -6% | outcome [5] | outcome [6] | outcome [7] | outcome [8]
active: growth inhibition [1] 95% | growth inhibition [4] 100%

CC(=O)Oc1cc(OCc2ccccc2)c(OC(C)=O)c(OCc2ccccc2)c1
inactive: inhibition [2] 11% | inhibition [3] 1% | outcome [5] | outcome [6] | outcome [7] | outcome [8]
active: growth inhibition [1] 78% | growth inhibition [4] 94%

O=C(Nc1ccc(OC2CCN(Cc3ccc(F)cc3)CC2)c(Cl)c1)c1ccsc1
active: growth inhibition [1] 90% | growth inhibition [4] 94%
inactive: inhibition [2] 5% | inhibition [3] 7% | outcome [5] | outcome [6] | outcome [7] | outcome [8]

CCCCCc1ccc(NC(=O)Nc2ccc(Cn3ncc(N4CCCNCC4)c(Cl)c3=O)cc2)cc1
inactive: growth inhibition [1] 23% | inhibition [2] 15% | inhibition [3] 3% | outcome [5] | outcome [6] | outcome [7] | outcome [8]
active: growth inhibition [4] 87%

COc1cc(OC)c(OC)cc1C=NNc1cc(C)nc2ccccc12
inactive: inhibition [2] 5% | inhibition [3] 0% | outcome [5] | outcome [6] | outcome [7] | outcome [8]
active: growth inhibition [1] 95% | growth inhibition [4] 100%

O=C(N[C@@H](Cc1ccccc1)C(=O)NC1CCCCCC1)c1ccc(O)c(-c2ccc(Cl)c(Cl)c2)c1
active: growth inhibition [1] 99% | growth inhibition [4] 92%
inactive: inhibition [2] -6% | inhibition [3] -9% | outcome [5] | outcome [6] | outcome [7] | outcome [8]
